Sampled rows, rich in hits. Any-hit rate of the full collection: about 5.7%.
DAX1 inh-1 – inhibitors of human orphan nuclear receptor DAX1 (NR0B1); P51843; HEK293 Gal4-DAX1 luciferase reporter, luminescence; inhibition, % at 6.75 µM; hit rate 0.99% among 340,000; AID 504766;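 active = inhibition above the mean over all tested compounds plus 3 SD, cut at about 4.2% in these data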;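 also: inhibition shows as a rise in luminescence from relieved DAX1 repression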
Target sequence (P51843 207-470 limits assumed): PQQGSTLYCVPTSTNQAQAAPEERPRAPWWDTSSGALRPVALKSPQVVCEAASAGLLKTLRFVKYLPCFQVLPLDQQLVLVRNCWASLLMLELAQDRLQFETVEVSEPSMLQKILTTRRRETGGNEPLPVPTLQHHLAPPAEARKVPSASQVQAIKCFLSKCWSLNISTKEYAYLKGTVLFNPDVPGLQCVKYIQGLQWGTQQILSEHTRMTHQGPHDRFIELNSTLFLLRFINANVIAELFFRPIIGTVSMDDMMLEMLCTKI
DAX1 inh-2 – inhibitors of DAX1 repression of SF-1 activated StAR promoter; HEK293T StAR-luciferase reporter, SF-1/DAX-1 repression relief; inhibition, % at 6.8 µM; hit rate 1.1% among 370,000;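 active = inhibition above the mean over all tested compounds plus 3 SD, cut at about 3.6% in these data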;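 also: higher inhibition means more luminescence from relief of DAX-1 repression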
hcDAF12 agonist – activates DAF-12 receptor from parasite H. contortus; HEK293 hcDAF-12 lit1-tk-luc reporter, luminescence; 0% DMSO, 100% Δ7-dafachronic acid; activation, % at 6.8 µM; hit rate 1.4% among 370,000; AID 652067;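 active = activation above the mean of all tested compounds plus 3 SD, cut at about 5.5% in these data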
ssDAF12 agonist – activates DAF-12 receptor from parasite S. stercoralis. hit rate 1% among 370,000. HEK293 ssDAF-12/GRIP1 lit1-tk-luc reporter, luminescence; % of 3 µM dafachronic acid response. AID 652126. activation, % at 6.8 µM;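 active = activation above the mean over all tested compounds plus 3 SD, cut at about 0.9% in these data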
AHR activator – activators of human aryl hydrocarbon receptor; P35869; AHR-responsive luciferase reporter cells, luminescence; activation, % at 5 µM; hit rate 2.5% among 320,000; AID 2796; in the data active = activation above about 47%
hgDAF12 agonist – activates the H. glycines DAF-12 receptor ligand-binding domain | HEK293 GAL4-hgDAF12 UAS-luciferase reporter, agonist luminescence; normalized to butyrate control | activation, % at 6.8 µM | hit rate 1.8% among 370,000 | AID 687014;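 active = activation above a cutoff set at the mean of all screened compounds plus 3 SD, cut at about 10% in these data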
DAX1 inh confirm – confirmation of human DAX1 (NR0B1) inhibitors; shares compounds with DAX1 inh-2; HEK293T StAR-promoter luciferase reporter, SF-1/DAX-1 repression; inhibition, % at 6.8 µM; hit rate 87% among 2,400;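 active = inhibition above the average of every tested compound plus 3 SD, cut at about 3.8% in these data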;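 also: active compounds raise luminescence by relieving repression of the StAR reporter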
SF1 AF2mut Luc – nonselective inhibitor or artifact in SF-1 mutant DAX1 counter-screen. shares compounds with DAX1 inh-2. AID 652136. hit rate 78% among 2,400. HEK293 StAR-luciferase, SF-1 AF2 mutant, luminescence. inhibition, % at 6.8 µM;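 active = inhibition above the mean of all tested compounds plus 3 SD, cut at about 3% in these data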
LXRb hcDAF ctr – counter-screen for hcDAF-12 agonists: agonists of human LXR-beta | shares compounds with hcDAF12 agonist | HEK293 Gal4-LXR tk-luc reporter, luminescence, 24 h; normalized: DMSO 0%, positive control 100% | activation, % at 6.8 µM | 3,400 tested, under 10 active | AID 743027;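 active = mean percent activation of the reporter above a cutoff set as the average over tested compounds plus their standard deviation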
Target sequence (P55055 whole entry, looked up, the tested form may be a part): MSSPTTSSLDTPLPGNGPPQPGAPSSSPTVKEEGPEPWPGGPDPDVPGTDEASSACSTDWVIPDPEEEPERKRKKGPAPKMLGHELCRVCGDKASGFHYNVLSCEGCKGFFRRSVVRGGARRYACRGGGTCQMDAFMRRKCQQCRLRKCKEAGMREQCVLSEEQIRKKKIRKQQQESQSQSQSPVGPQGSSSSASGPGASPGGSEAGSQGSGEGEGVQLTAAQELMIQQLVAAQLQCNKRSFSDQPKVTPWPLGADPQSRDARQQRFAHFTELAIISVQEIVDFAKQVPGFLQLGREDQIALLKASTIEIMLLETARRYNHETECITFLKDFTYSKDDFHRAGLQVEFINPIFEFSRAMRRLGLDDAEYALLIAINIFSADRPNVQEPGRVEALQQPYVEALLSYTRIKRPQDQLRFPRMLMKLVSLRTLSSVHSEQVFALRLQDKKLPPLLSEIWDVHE
hcDAF12 conf – confirmation of H. contortus DAF-12 agonists. AID 743032. hit rate 61% among 3,400. activation, % at 6.8 µM. shares compounds with hcDAF12 agonist. HEK293 hcDAF-12 lit1-tk-luc reporter, luminescence; % of Δ7-dafachronic acid response;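 active = mean activation across triplicate tests above the threshold derived from the earlier primary screen, cut at about 5.5% in these data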
hgDAF12 conf – confirmation of H. glycines DAF-12 agonists; shares compounds with hgDAF12 agonist; HEK293 GAL4-hgDAF12 luciferase reporter, agonist mode; percent of butyrate response; activation, % at 6.8 µM; hit rate 80% among 3,300;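 active = mean activation over triplicate wells above the hit cutoff derived from the earlier primary screen, cut at about 11% in these data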
LXR ag 2 – activates human LXR-beta, counter-screen for DAF-12 agonists; shares compounds with hgDAF12 agonist; HEK293 Gal4-LXR luciferase reporter, 24 h; activation, % at 6.8 µM; 3,300 tested, under 10 active; AID 743051;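 active = mean activation of the triplicate above a set limit carried over from the primary screen, none filed active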
Of the large screens only hits and unclear results are named; the others gave an inactive call (follow-up assays come after a bar, where shown); ! = not active in a repeat.

C=CC(=O)Nc1ccc(Nc2nc(NC3CCC(N(C)C)CC3)nc3c2ncn3C(C)C)cc1 (configuration not stated)	none (no result: DAX1 inh-2, hcDAF12 agonist, ssDAF12 agonist, hgDAF12 agonist)
Cc1cccc(-n2ncc3c(N4CCCC4)ncnc32)c1	DAX1 inh-2 7.4, hgDAF12 agonist 18 | DAX1 inh confirm 16 | SF1 AF2mut Luc 6.9 | hgDAF12 conf 16 | LXR ag 2 inactive
CC(C)CCn1cnc2c(sc3nc4c(cc32)CSC(C)(C)C4)c1=O	none
Cc1ccnc(NC(=O)c2cccc(S(=O)(=O)N3CCCc4ccccc43)c2)c1	DAX1 inh-2 7.7, hgDAF12 agonist 13.2 | DAX1 inh confirm 9.1 | SF1 AF2mut Luc 6.4 | hgDAF12 conf 12.3 | LXR ag 2 inactive
Cc1ccc2c(CN(C)Cc3ccccc3)cc(=O)oc2c1	DAX1 inh-2 6.8, hgDAF12 agonist 14 (no result: DAX1 inh-1, AHR activator) | DAX1 inh confirm 6.0 | SF1 AF2mut Luc inactive | hgDAF12 conf 11 | LXR ag 2 inactive
CN=C1N(C)C[C@@H]2[C@@H]3C(=O)N(Cc4ccccc4)C(=O)[C@@H]3[C@](Cc3ccccc3)(C(=O)OC)N12	none (no result: AHR activator)
Cc1cccc(-n2ncc3c(NCc4cccnc4)ncnc32)c1	DAX1 inh-2 4.7, hgDAF12 agonist 13 | DAX1 inh confirm 8.1 | SF1 AF2mut Luc 4.2 | hgDAF12 conf 12 | LXR ag 2 inactive
O=C(O)c1ccc(Cl)c(S(=O)(=O)NCc2ccco2)c1	none
COc1ccc2cc(C3CC(c4ccco4)=NN3S(C)(=O)=O)c(Cl)nc2c1 (configuration not stated)	none
O=C(Nc1ccc(Cl)cc1Cl)c1ccc2c(c1)OCCO2	DAX1 inh-2 8.7, hcDAF12 agonist 7.5, hgDAF12 agonist 14 | DAX1 inh confirm 17 | SF1 AF2mut Luc 6.7 | LXRb hcDAF ctr inactive | hcDAF12 conf 6.3 | hgDAF12 conf 17 | LXR ag 2 inactive
CCCCc1ccc(-c2csc(/C(C#N)=C/c3ccco3)n2)cc1	none
CC1(Br)C(Sc2ccccc2[N+](=O)[O-])=Nc2ccccc21 (configuration not stated)	none (no result: DAX1 inh-1, AHR activator)
CC1CCC(NC(=O)c2cccn2C)CC1 (configuration not stated)	DAX1 inh-2 10.0, hgDAF12 agonist 15 (no result: AHR activator) | DAX1 inh confirm 14 | SF1 AF2mut Luc 7.4 | hgDAF12 conf 14 | LXR ag 2 inactive
Nc1nc(-c2ccc3ccccc3c2)cs1	DAX1 inh-2 12.3, hcDAF12 agonist 6.4, hgDAF12 agonist 17.8 | DAX1 inh confirm 9.9 | SF1 AF2mut Luc 7.5 | hgDAF12 conf 15.2 | LXR ag 2 inactive
c1ccc2c(c1)CC/C2=N/Nc1nc2ccccc2[nH]1	DAX1 inh-2 7.3, AHR activator 48.2, hgDAF12 agonist 13.8 | DAX1 inh confirm 11.1 | SF1 AF2mut Luc 10.9 | hgDAF12 conf inactive | LXR ag 2 inactive
Cc1ccc(NC(=S)N/C(=N/S(=O)(=O)c2ccccc2)c2ccccc2)cc1	DAX1 inh-2 5.6!, hgDAF12 agonist 18.1! | DAX1 inh confirm inactive | SF1 AF2mut Luc inactive | hgDAF12 conf 12.5 | LXR ag 2 inactive
Nc1nc(-c2ccc(-c3ccccc3)cc2)cs1	DAX1 inh-2 6.3, hgDAF12 agonist 18.5 | DAX1 inh confirm 10.4 | SF1 AF2mut Luc 6.8 | hgDAF12 conf 20.2 | LXR ag 2 inactive
COc1ccc(C)cc1NC(=O)c1cc2ccccc2cc1OCC(=O)NCc1ccco1	none
CC(=O)c1ccc(N=Nc2ccc(C)cc2)cc1	DAX1 inh-2 6.6, hcDAF12 agonist 6.4, hgDAF12 agonist 15.1 (no result: AHR activator) | DAX1 inh confirm 9.5 | SF1 AF2mut Luc inactive | hgDAF12 conf inactive | LXR ag 2 inactive
COc1ccc(C(=O)NN/C(=N/S(=O)(=O)c2ccc(C)cc2)c2ccccc2)cc1	DAX1 inh-2 4.6, ssDAF12 agonist 0.9, hgDAF12 agonist 13.9 | DAX1 inh confirm 9.2 | SF1 AF2mut Luc 4.4 | hgDAF12 conf 18.7 | LXR ag 2 inactive
Cc1ccc(C(OC(=O)c2ccco2)C(=O)NCc2cccs2)cc1 (configuration not stated)	none
Cc1cccc(-c2cc(N)n(-c3ccccc3)n2)c1	DAX1 inh-2 7.8, hgDAF12 agonist 17.6 (no result: AHR activator) | DAX1 inh confirm 11.2 | SF1 AF2mut Luc 6.8 | hgDAF12 conf 20.8 | LXR ag 2 inactive
Cc1cccc(NC(=S)N2CCN(S(=O)(=O)c3ccccc3)CC2)c1	none (no result: AHR activator)
CC(C)(C)NC(=O)CSC(=Nc1cccc(F)c1)NC#N	none
COc1ccc(/C=N/N=C(\N)c2nonc2N)cc1	DAX1 inh-2 8.7, hcDAF12 agonist 12.2, hgDAF12 agonist 15.5 (no result: AHR activator) | DAX1 inh confirm 14.4 | SF1 AF2mut Luc 5.9 | LXRb hcDAF ctr inactive | hcDAF12 conf 6.6 | hgDAF12 conf 16.1 | LXR ag 2 inactive
Cc1cccc(-n2ncc3c(NC4CCCCC4)ncnc32)c1	DAX1 inh-2 6.8, hcDAF12 agonist 7.8, hgDAF12 agonist 25 | DAX1 inh confirm 13 | SF1 AF2mut Luc 7.5 | LXRb hcDAF ctr inactive | hcDAF12 conf 6.2 | hgDAF12 conf 12 | LXR ag 2 inactive
COC(=O)c1ccc(C)c(NC(=O)CCc2cc(OC)c(OC)c(OC)c2)c1	none
CNS(=O)(=O)c1ccc(NC(=O)c2csc(C)c2)cc1	none
NC1=NC2(CCCCC2)N=C(Nc2ccc(F)cc2F)N1	none
CCCCCCCCN1C(=O)[C@H](CC(=O)NCCCOC)C[C@@]2(C(=O)OCC)CCCC=C12	none (no result: DAX1 inh-1, AHR activator)
Cc1cc(O)c(-c2cc(C(=O)Nc3cccnc3)[nH]n2)cc1C	DAX1 inh-2 4.8, hcDAF12 agonist 6.3, hgDAF12 agonist 19.6 | DAX1 inh confirm 15.9 | SF1 AF2mut Luc 7.0 | hgDAF12 conf 15.9 | LXR ag 2 inactive
CCOC(=O)c1c(C)[nH]c(N=Nc2cccc(OC)c2)c1C	DAX1 inh-2 4.9, hcDAF12 agonist 5.9, hgDAF12 agonist 16 | DAX1 inh confirm 16 | SF1 AF2mut Luc 8.0 | hgDAF12 conf 21 | LXR ag 2 inactive
